Of roughly 8,800 targets only a part is listed; those with a hit were picked by preference. About 0.5% of all pairs of compound and target were hits. A number with no mark means an inactive call.
Assays:
Assay in all cases: log2 fold change, soluble protein after heating vs DMSO (PISA); higher = thermal stabilisation; K562 lysate, 10 uM; active = over 0.2 and 3.5 SD of the protein, either way, in both replicates (recomputed)
[1] = compound: CS(=O)(=O)CCNCc1ccc(-c2ccc3ncnc(Nc4ccc(OCc5cccc(F)c5)c(Cl)c4)c3c2)o1 [lapatinib]
Procedure, shortened: (§1)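 Values give the log-two fold change in thermal stability against solvent controls, from duplicates. Crude K562 extract at 1 mg/mL protein, made by dounce homogenisation in PBS pH 7.4 with 1 mM MgCl2, was treated with 10 μM compound for 30 min. After 3 min heating across 48°C-58°C, aliquots were pooled, adjusted to 0.5% NP-40 at 4°C and centrifuged at 21,000xg for 90 min. The supernatant was measured by TMTpro 16plex LC-MS/MS with channel sums equalised.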

[2] = compound: CS(=O)(=O)N1CCN(Cc2cc3nc(-c4cccc5[nH]ncc45)nc(N4CCOCC4)c3s2)CC1 [pictilisib]
Procedure, shortened: as §1

[3] = compound: C[C@@H](Oc1cc(-c2cnn(C3CCNCC3)c2)cnc1N)c1c(Cl)ccc(F)c1Cl [crizotinib]
Procedure, shortened: as §1

[4] = compound: C[C@H](C1=CC=C(C=C1)C(=O)NC2=C3C=CNC3=NC=C2)N
Procedure, shortened: as §1

[5] = compound: C[C@H](Nc1ncnc2nc[nH]c12)c1cc2cccc(Cl)c2c(=O)n1-c1ccccc1 [duvelisib]
Procedure, shortened: as §1

[6] = compound: Cc1cc(Nc2cc(CN3CCOCC3)c3nc(C)c(Cc4ccc(Cl)cc4F)n3n2)n[nH]1 [gandotinib]
Procedure, shortened: as §1

[7] = compound: Cc1cc(Nc2cc(N3CCN(C)CC3)nc(Sc3ccc(NC(=O)C4CC4)cc3)n2)n[nH]1 [tozasertib]
Procedure, shortened: as §1

[8] = compound: Cc1ccc(-n2nc(C(C)(C)C)cc2NC(=O)Nc2ccc(OCCN3CCOCC3)c3ccccc23)cc1 [doramapimod]
Procedure, shortened: as §1

[9] = compound: Cc1ccc(NC(=O)c2ccc(CN3CC[C@H](N(C)C)C3)c(C(F)(F)F)c2)cc1Nc1nccc(-c2cncnc2)n1 [bafetinib]
Procedure, shortened: as §1

[10] = compound: Cc1cccc(CC(=O)N2CCc3c2ccc(-c2cn(C)c4ncnc(N)c24)c3F)n1
Procedure, shortened: as §1

UniProt O95271, sequence (O95271 whole entry, looked up): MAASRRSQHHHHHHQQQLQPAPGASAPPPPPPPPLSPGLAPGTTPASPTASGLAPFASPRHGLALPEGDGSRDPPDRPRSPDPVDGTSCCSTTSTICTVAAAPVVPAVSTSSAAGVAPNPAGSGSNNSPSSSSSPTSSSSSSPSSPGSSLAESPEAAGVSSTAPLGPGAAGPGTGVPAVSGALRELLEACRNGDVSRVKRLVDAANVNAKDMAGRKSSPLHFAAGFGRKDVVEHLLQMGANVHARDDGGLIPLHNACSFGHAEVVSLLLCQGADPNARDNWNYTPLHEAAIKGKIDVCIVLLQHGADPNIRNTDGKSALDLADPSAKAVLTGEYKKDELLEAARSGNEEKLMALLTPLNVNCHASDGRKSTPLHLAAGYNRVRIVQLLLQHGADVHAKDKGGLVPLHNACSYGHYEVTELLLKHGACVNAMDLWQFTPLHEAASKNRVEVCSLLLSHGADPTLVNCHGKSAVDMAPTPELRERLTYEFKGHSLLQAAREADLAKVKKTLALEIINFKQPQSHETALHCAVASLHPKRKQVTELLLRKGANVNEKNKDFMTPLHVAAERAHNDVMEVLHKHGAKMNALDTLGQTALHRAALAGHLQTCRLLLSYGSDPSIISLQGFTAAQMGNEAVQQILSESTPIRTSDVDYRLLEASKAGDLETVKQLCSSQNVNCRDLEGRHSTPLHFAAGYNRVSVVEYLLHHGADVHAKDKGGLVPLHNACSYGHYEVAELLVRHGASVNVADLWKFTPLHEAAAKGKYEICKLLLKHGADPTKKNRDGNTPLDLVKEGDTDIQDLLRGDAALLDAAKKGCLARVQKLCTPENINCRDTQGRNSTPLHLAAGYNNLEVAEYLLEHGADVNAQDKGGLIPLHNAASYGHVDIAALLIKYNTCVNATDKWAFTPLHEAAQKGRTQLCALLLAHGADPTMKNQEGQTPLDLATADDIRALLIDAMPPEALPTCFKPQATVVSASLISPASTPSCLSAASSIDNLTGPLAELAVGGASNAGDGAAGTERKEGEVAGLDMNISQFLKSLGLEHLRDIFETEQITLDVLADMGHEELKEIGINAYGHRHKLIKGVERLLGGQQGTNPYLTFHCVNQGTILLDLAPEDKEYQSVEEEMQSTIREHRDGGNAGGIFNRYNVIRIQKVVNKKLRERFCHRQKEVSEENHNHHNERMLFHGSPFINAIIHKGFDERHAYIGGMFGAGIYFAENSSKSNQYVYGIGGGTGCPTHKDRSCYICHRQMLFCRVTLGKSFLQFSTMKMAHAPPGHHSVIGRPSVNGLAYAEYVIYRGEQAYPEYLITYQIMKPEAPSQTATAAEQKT
UniProt Q9H3M7, sequence (Q9H3M7 whole entry, looked up): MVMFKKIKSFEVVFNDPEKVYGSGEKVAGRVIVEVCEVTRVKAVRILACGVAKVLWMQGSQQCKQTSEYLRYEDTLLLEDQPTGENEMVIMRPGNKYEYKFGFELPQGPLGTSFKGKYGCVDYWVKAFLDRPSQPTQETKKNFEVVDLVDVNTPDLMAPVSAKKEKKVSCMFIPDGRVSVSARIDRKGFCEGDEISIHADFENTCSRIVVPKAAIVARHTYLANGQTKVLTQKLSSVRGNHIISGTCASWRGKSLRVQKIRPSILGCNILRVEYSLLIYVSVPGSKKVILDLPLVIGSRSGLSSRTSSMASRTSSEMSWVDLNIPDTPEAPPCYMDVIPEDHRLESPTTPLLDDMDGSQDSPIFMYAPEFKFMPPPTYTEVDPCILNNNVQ
UniProt Q86UE8, sequence (Q86UE8 whole entry, looked up): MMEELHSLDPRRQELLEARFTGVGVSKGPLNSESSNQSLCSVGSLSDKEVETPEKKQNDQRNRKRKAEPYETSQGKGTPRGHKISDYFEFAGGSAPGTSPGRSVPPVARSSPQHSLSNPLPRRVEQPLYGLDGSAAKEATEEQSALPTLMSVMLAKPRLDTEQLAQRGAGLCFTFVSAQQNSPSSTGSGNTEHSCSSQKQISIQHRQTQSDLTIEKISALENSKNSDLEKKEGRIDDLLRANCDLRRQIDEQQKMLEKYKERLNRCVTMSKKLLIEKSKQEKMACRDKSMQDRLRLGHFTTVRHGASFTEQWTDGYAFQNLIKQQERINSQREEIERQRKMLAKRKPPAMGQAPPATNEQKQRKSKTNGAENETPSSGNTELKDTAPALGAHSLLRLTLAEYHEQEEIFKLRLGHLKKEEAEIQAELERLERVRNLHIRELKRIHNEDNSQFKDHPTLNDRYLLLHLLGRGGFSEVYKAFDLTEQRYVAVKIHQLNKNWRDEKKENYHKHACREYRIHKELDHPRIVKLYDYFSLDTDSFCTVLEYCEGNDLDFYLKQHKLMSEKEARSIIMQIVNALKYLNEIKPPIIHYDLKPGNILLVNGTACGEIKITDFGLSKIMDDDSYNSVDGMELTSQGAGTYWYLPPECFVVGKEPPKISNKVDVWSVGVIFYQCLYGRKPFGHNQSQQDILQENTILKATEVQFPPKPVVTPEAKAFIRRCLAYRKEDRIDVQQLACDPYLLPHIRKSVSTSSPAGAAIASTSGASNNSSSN
UniProt Q24JP5, sequence (Q24JP5 whole entry, looked up): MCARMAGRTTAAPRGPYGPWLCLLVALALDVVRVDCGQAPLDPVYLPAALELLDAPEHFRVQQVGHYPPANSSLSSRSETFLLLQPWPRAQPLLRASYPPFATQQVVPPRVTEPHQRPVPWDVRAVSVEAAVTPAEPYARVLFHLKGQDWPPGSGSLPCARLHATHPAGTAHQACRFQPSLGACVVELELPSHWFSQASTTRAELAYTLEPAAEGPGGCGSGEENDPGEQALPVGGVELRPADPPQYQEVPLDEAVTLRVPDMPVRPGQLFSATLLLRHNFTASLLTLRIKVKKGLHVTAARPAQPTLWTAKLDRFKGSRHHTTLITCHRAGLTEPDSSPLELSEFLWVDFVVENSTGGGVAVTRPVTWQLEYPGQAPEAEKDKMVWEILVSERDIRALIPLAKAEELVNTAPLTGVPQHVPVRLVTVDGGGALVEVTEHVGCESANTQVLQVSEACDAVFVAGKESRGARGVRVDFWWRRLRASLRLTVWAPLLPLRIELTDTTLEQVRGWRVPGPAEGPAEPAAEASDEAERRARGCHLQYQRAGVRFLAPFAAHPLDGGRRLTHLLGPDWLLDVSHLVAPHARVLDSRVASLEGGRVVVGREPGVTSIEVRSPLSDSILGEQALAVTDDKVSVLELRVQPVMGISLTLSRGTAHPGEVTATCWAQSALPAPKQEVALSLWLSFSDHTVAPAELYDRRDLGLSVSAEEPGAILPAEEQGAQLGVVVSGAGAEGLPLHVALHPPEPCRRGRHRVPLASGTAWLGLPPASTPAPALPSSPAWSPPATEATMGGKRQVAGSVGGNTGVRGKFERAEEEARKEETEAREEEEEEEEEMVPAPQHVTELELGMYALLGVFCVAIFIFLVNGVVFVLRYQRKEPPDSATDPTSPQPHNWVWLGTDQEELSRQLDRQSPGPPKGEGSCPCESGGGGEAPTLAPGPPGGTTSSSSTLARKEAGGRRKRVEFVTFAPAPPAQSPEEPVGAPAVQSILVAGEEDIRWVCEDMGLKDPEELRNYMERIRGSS
UniProt Q01085, sequence (Q01085 whole entry, looked up): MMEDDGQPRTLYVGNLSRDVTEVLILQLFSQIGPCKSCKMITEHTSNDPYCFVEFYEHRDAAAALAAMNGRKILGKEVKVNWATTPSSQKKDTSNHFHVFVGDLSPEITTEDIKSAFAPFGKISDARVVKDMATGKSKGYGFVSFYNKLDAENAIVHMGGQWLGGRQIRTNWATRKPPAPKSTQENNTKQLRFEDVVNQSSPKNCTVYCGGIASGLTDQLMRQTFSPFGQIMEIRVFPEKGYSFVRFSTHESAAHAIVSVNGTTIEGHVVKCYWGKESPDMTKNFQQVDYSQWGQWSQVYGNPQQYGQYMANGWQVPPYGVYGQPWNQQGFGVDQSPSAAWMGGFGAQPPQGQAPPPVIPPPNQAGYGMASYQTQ
UniProt A6NHL2, sequence (A6NHL2 whole entry, looked up): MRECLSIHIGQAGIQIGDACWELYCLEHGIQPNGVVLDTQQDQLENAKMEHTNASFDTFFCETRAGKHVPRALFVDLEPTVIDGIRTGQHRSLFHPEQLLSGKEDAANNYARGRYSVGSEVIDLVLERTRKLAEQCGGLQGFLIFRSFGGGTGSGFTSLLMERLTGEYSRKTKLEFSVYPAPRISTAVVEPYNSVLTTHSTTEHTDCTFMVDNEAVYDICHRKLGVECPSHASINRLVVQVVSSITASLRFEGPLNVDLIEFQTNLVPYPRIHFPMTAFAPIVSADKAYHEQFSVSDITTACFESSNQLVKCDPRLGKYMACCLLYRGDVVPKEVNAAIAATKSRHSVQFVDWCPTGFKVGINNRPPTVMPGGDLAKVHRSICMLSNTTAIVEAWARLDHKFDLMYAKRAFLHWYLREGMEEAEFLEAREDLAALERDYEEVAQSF
UniProt P0C1Z6, sequence (P0C1Z6 whole entry, looked up): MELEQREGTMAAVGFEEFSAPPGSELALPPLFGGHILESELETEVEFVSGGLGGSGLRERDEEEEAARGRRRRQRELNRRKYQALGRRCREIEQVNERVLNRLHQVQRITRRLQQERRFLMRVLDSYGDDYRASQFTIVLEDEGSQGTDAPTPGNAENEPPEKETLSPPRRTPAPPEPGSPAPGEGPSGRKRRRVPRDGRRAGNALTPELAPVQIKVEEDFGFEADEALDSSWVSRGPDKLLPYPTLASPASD
UniProt P42167, sequence (P42167 whole entry, looked up): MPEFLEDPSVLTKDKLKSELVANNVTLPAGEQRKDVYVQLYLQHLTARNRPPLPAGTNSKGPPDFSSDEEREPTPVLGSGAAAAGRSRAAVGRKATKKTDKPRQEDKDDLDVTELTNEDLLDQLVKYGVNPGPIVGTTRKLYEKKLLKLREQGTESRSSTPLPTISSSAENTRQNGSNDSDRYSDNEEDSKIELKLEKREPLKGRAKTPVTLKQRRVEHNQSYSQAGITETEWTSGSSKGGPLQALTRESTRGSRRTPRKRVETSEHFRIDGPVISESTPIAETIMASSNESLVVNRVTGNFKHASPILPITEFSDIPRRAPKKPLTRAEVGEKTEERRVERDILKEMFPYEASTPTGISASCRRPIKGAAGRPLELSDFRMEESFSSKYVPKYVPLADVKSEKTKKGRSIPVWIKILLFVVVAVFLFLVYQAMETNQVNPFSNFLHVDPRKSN

| Target | log2 fold change [1] | log2 fold change [2] | log2 fold change [3] | log2 fold change [4] | log2 fold change [5] | log2 fold change [6] | log2 fold change [7] | log2 fold change [8] | log2 fold change [9] | log2 fold change [10] |
| --- | --- | --- | --- | --- | --- | --- | --- | --- | --- | --- |
| TTF2 (UniProt Q9UNY4) | 0.028 | -0.048 | -0.104 | -0.052 | 0 | 0 | 0.019 | 0.053 | -0.02 | 0.102 |
| TOPBP1 (UniProt Q92547) | 0.095 | -0.037 | 0.023 | 0.206 | -0.03 | -0.048 | -0.066 | 0.056 | -0.076 | -0.017 |
| TBC1D2B (UniProt Q9UPU7) | 0.076 | 0.006 | 0.041 | 0.007 | 0.027 | -0.096 | -0.005 | 0.007 | -0.057 | 0.052 |
| TNIK isoform 5 (UniProt Q9UKE5) | -0.098 | 0.046 | -0.035 | 0.051 | 0.009 | 0.025 |  | 0.311 | -0.055 | -0.02 |
| UBE3B (UniProt Q7Z3V4) | -0.019 | 0.025 | -0.027 | -0.174 | 0.136 | -0.17 | -0.005 | 0.083 | -0.082 | 0.203 |
| TASP1 (UniProt Q9H6P5) | 0.009 | -0.217 | -0.086 |  | 0 |  | -0.002 | 0.053 | -0.235 |  |
| TRIP12 isoform 2 (UniProt Q14669) | -0.109 | 0.016 | -0.029 | -0.012 | 0.05 | -0.042 | 0.024 | -0.006 | -0.06 | 0.06 |
| TIAL1 isoform 2 (UniProt Q01085) | -0.013 | -0.063 | 0.038 | -0.024 | -0.014 | 0.054 | 0.011 | 0.007 | 0 | 0.001 |
| TUBB4A (UniProt M0QYM7) | -0.009 | -0.067 | -0.176 | -1.05 (active) |  | 0.39 | 0.138 | 0.116 | -0.516 | 0.42 |
| TPD52L2 isoform 7 (UniProt O43399) | 0.039 | 0.003 | 0.095 | -0.124 | -0.022 | 0.222 (active) | 0.043 | 0.03 | 0.139 | 0.057 |
| TGOLN2 isoform 7 (UniProt O43493) | -0.007 | 0.001 | 0.045 | -0.051 | 0.021 | 0.034 | -0.065 | -0.03 | 0.032 | 0.034 |
| TK1 (UniProt K7ERV3) |  | -0.144 | 0.075 | -0.07 | -0.021 | 0.04 | 0.319 (active) | 0.041 | -0.181 | 0.01 |
| TM2D3 (UniProt Q9BRN9) |  | 0.069 |  | -0.836 (active) |  | 0.329 | -0.075 |  | 0.048 | 0.348 |
| TFPI isoform 2 (UniProt P10646) |  |  | 0.045 |  |  |  |  | -0.121 |  |  |
| TPD52L2 isoform 3 (UniProt O43399) |  | -0.112 |  | -0.155 |  | 0.377 |  |  | -0.102 | -0.124 |
| UBAP2, A0A0D9SFI5 |  |  | -0.037 |  |  |  |  | -0.056 |  |  |
| UBN1 (UniProt Q9NPG3) | -0.187 |  | -0.042 | -0.057 | -0.092 | 0.215 | 0.069 | -0.256 |  | 0.308 |
| TRAF7 (UniProt Q6Q0C0) |  |  | -0.01 | -0.241 | -0.029 | -0.128 | 0.124 | 0.122 |  | 0.127 |
| TMPO isoform 2 (UniProt P42167) |  | 0.04 |  |  | -0.041 |  | -0.029 |  | -0.026 |  |
| TCF3 (UniProt X6REB3) |  |  |  | -0.081 |  | 0.269 |  |  |  | 0.105 |
| TFPT (UniProt P0C1Z6) | -0.004 | 0.032 |  |  | -0.005 |  |  |  | -0.004 |  |
| UBIAD1 (UniProt Q9Y5Z9) | 0.031 |  | -0.048 | 0.036 | -0.054 | 0 | -0.024 | -0.014 |  | 0.016 |
| UCP2 (UniProt P55851) |  |  | -0.441 (active) |  |  |  |  | -0.141 |  |  |
| TPM3 isoform 3 (UniProt P06753) | -0.009 |  | 0.095 | -0.411 (active) | 0.011 | 0.176 | 0.143 | 0.027 |  | 0.202 |
| TCF4 (UniProt P15884) | -0.212 |  | 0.128 | 0.039 | 0.039 | -0.022 | -0.044 | -0.099 |  | 0 |
| U2AF1L5 (UniProt P0DN76) | 0.091 |  |  | -0.904 (active) | 0.021 | 0.114 | 0.207 |  |  | 0.342 |

| Target | log2 fold change [1] | log2 fold change [2] | log2 fold change [3] | log2 fold change [4] | log2 fold change [5] | log2 fold change [6] | log2 fold change [7] | log2 fold change [8] | log2 fold change [9] | log2 fold change [10] |
| --- | --- | --- | --- | --- | --- | --- | --- | --- | --- | --- |
| TEDC1 (UniProt Q86SX3) | -0.064 |  | -0.078 |  | 0.159 |  | -0.103 | 0.009 |  |  |
| TTLL12 (UniProt V9GY16) |  | 0.058 | 0.072 | -0.169 |  | 0.188 | -0.087 | -0.029 | -0.187 | 0.263 |
| TTC37 (UniProt Q6PGP7) | -0.157 | -0.03 | -0.202 |  | 0.096 |  |  | 0.069 | -0.26 |  |
| UBL5 (UniProt Q9BZL1) |  | -0.036 | 0.072 | -0.194 | -0.042 | 0.042 | 0.138 | 0.013 | -0.034 | 0.104 |
| UBAP2L isoform 1 (UniProt Q14157) |  | -0.116 | 0.376 |  |  |  |  | -0.26 | 0.56 |  |
| TLK2 isoform 3 (UniProt Q86UE8) |  |  |  | 0.012 |  | 0.009 |  |  |  | -0.101 |
| TMEM154 (UniProt Q6P9G4) |  |  | 0.035 |  | 0.039 |  | 0.03 | -0.146 |  |  |
| TRPM4 (UniProt Q8TD43) |  | -0.085 | 0.055 | -0.654 (active) | 0.042 | 0.088 |  | -0.111 | -0.02 | 0.25 |
| TUBA4A (UniProt C9JQ00) |  | -0.2 |  | -0.094 |  | -0.142 |  |  | -0.368 | 0.228 |
| TGFBR1 isoform 2 (UniProt P36897) |  |  |  |  | -0.004 |  | 0.022 |  |  |  |
| TXNIP (UniProt Q9H3M7) |  | 0.029 | -0.045 | 0.143 | 0 | -0.089 | -0.015 | 0.019 | -0.042 | -0.037 |
| UBXN2B (UniProt Q14CS0) | -0.226 | -0.036 |  | -0.01 | 0.07 | 0.213 | 0.027 |  | 0.003 | -0.005 |
| TRIM3 (UniProt O75382) | 0.009 |  |  |  |  |  | -0.056 |  |  |  |
| TNKS (UniProt O95271) | -0.085 |  | -0.031 | -0.302 (active) | -0.027 | 0.038 | 0.073 | -0.013 |  | 0.107 |
| TSPAN3 (UniProt O60637) | -0.013 |  |  | 0.513 (active) | -0.058 | -0.163 | -0.01 |  |  | -0.342 |
| UBAP2L (UniProt F8W726) | -0.15 |  | 0.098 |  |  |  |  | -0.068 |  |  |
| TUBAL3 (UniProt A6NHL2) | -0.07 | -0.034 |  | -0.434 | -0.001 | 0.312 | 0.09 |  | -0.232 | 0.567 (active) |
| TCF3 isoform 2 (UniProt P15923) |  |  | -0.048 |  |  |  |  | 0.092 |  |  |
| TJP1 (UniProt H0Y3R8) |  |  |  | 0.068 |  | -0.057 |  |  |  | -0.063 |
| UBR4 isoform 4 (UniProt Q5T4S7) | 0.146 |  |  |  | -0.143 |  | 0.079 |  |  |  |
| TJP1 (UniProt G3V1L9) |  | 0.157 | 0.068 | 0.027 | -0.042 | 0.071 |  | -0.209 | -0.047 | 0.059 |
| TMC1 (UniProt Q8TDI8) | -0.134 |  | -0.262 |  |  |  | 0.074 | 0.252 |  |  |
| TEC (UniProt P42680) | 0.007 |  |  |  |  |  | -0.198 |  |  |  |
| TMEM132A isoform 2 (UniProt Q24JP5) | -0.172 |  | -0.237 | -0.084 |  | 0.077 | 0.042 | -0.163 |  | 0.002 |
| TLE3 (UniProt H0YL70) |  |  |  |  | 0.037 |  |  |  |  |  |

Reference: the supplement of paper PMC10849652
